Assay results: article PMC11006913
Where a chain is given by its changes, count along the chain named.

What was measured:
Assay in all cases: PBM; 200 nM protein, PBS
Settings in all cases: dsDNA, one strand shown
HESX1 [1] = target: HESX1 (Homo sapiens, UniProt Q9UBX0 95-180, R165K)
CRX [2] = target: CRX (Homo sapiens, UniProt O43186 26-111)
HESX1 [3] = target: HESX1 (Homo sapiens, UniProt Q9UBX0 95-180)
CRX [4] = target: CRX (Homo sapiens, UniProt O43186 26-111, E42D)
HESX1 [5] = target: HESX1 (Homo sapiens, UniProt Q9UBX0 95-180, R109Q)
Chain of HESX1 (Homo sapiens, UniProt Q9UBX0 95-180, R109Q) (Q9UBX0 95-180 R109Q): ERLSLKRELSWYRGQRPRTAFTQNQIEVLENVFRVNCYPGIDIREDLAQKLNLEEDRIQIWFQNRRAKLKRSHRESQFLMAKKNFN

HESX1 [6] = target: HESX1 (Homo sapiens, UniProt Q9UBX0 95-180, P111T)
Chain of HESX1 (Homo sapiens, UniProt Q9UBX0 95-180, P111T) (Q9UBX0 95-180 P111T): as the sequence (Q9UBX0 95-180 R109Q) above, with Q15R, P17T counted along it

HESX1 [7] = target: HESX1 (Homo sapiens, UniProt Q9UBX0 95-180, F115L)
Chain of HESX1 (Homo sapiens, UniProt Q9UBX0 95-180, F115L) (Q9UBX0 95-180 F115L): as the sequence (Q9UBX0 95-180 R109Q) above, with Q15R, F21L counted along it

CRX [8] = target: CRX (Homo sapiens, UniProt O43186 26-111, R41L)
Chain of CRX (Homo sapiens, UniProt O43186 26-111, R41L) (O43186 26-111 R41L): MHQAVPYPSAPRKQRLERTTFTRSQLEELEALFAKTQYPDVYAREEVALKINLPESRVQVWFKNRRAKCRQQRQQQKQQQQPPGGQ

SIX6 [9] = target: T1, SIX6 (Homo sapiens, UniProt O95475 114-200, L167I)
T1 sequence: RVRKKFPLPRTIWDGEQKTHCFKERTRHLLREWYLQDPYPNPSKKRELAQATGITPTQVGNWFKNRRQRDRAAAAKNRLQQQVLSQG

SIX6 [10] = target: T2, SIX6 (Homo sapiens, UniProt O95475 114-200, L143V)
T2 sequence: T1 sequence with L30V, I54L

SIX6 [11] = target: T3, SIX6 (Homo sapiens, UniProt O95475 114-200, H141N)
T3 sequence: T1 sequence with H28N, I54L

SIX6 [12] = target: T4, SIX6 (Homo sapiens, UniProt O95475 114-200, T165P)
T4 sequence: T1 sequence with T52P, I54L

SIX6 [13] = target: T5, SIX6 (Homo sapiens, UniProt O95475 114-200, L167M)
T5 sequence: T1 sequence with I54M

SIX6 [14] = target: T6, SIX6 (Homo sapiens, UniProt O95475 114-200, L143M)
T6 sequence: T1 sequence with L30M, I54L

SIX6 [15] = target: T7, SIX6 (Homo sapiens, UniProt O95475 114-200, L143I)
T7 sequence: T1 sequence with L30I, I54L

SIX6 [16] = target: T8, SIX6 (Homo sapiens, UniProt O95475 114-200, T165G)
T8 sequence: T1 sequence with T52G, I54L

SIX6 [17] = target: T9, SIX6 (Homo sapiens, UniProt O95475 114-200, T139Q)
T9 sequence: T1 sequence with T26Q, I54L

SIX6 [18] = target: T10, SIX6 (Homo sapiens, UniProt O95475 114-200, T165A)
T10 sequence: T1 sequence with T52A, I54L

SIX6 [19] = target: T11, SIX6 (Homo sapiens, UniProt O95475 114-200, L167V)
T11 sequence: T1 sequence with I54V

SIX6 [20] = target: T12, SIX6 (Homo sapiens, UniProt O95475 114-200)
T12 sequence: T1 sequence with I54L

SIX6 [21] = target: T13, SIX6 (Homo sapiens, UniProt O95475 114-200, T165I)
T13 sequence: T1 sequence with T52I, I54L

VENTX [22] = target: T14, VENTX (Homo sapiens, UniProt O95231 78-163, R121Q)
T14 sequence: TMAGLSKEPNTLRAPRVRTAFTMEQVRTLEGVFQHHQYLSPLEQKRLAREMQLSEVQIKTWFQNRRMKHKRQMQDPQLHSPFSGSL

HOXA4 [23] = target: HOXA4 (Homo sapiens, UniProt Q00056 201-287, W262R)
Chain of HOXA4 (Homo sapiens, UniProt Q00056 201-287, W262R) (Q00056 201-287 W262R): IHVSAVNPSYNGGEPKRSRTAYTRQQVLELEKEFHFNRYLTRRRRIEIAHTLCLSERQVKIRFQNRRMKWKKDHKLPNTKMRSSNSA

VENTX [24] = target: T15, VENTX (Homo sapiens, UniProt O95231 78-163)
T15 sequence: T14 sequence with Q44R

HOXA7 [25] = target: HOXA7 (Homo sapiens, UniProt P31268 116-202)
Chain of HOXA7 (Homo sapiens, UniProt P31268 116-202) (P31268 116-202): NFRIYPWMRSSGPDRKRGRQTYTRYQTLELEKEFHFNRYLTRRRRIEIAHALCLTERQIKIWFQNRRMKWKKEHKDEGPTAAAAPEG

VENTX [26] = target: T16, VENTX (Homo sapiens, UniProt O95231 78-163, Y115F)
T16 sequence: T14 sequence with Y38F, Q44R

HOXA4 [27] = target: HOXA4 (Homo sapiens, UniProt Q00056 201-287, R217L)
Chain of HOXA4 (Homo sapiens, UniProt Q00056 201-287, R217L) (Q00056 201-287 R217L): as the sequence (Q00056 201-287 W262R) above, with R17L, R62W counted along it

HOXA4 [28] = target: HOXA4 (Homo sapiens, UniProt Q00056 201-287)
Chain of HOXA4 (Homo sapiens, UniProt Q00056 201-287) (Q00056 201-287): as the sequence (Q00056 201-287 W262R) above, with R62W counted along it

HOXA7 [29] = target: HOXA7 (Homo sapiens, UniProt P31268 116-202, W177C)
Chain of HOXA7 (Homo sapiens, UniProt P31268 116-202, W177C) (P31268 116-202 W177C): as the sequence (P31268 116-202) above, with W62C counted along it

HOXA4 [30] = target: HOXA4 (Homo sapiens, UniProt Q00056 201-287, W262F)
Chain of HOXA4 (Homo sapiens, UniProt Q00056 201-287, W262F) (Q00056 201-287 W262F): as the sequence (Q00056 201-287 W262R) above, with R62F counted along it

HOXC9 [31] = target: HOXC9 (Homo sapiens, UniProt P31274 178-260, K195R)
Chain of HOXC9 (Homo sapiens, UniProt P31274 178-260, K195R) (P31274 178-260 K195R): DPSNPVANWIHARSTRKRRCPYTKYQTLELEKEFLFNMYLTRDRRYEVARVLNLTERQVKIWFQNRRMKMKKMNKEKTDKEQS

HOXC9 [32] = target: HOXC9 (Homo sapiens, UniProt P31274 178-260)
Chain of HOXC9 (Homo sapiens, UniProt P31274 178-260) (P31274 178-260): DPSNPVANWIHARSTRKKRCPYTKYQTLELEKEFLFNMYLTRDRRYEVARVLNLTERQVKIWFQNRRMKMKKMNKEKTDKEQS

HOXC9 [33] = target: HOXC9 (Homo sapiens, UniProt P31274 178-260, R193K)
Chain of HOXC9 (Homo sapiens, UniProt P31274 178-260, R193K) (P31274 178-260 R193K): as the sequence (P31274 178-260) above, with R16K counted along it

HOXC9 [34] = target: HOXC9 (Homo sapiens, UniProt P31274 178-260, R222W)
Chain of HOXC9 (Homo sapiens, UniProt P31274 178-260, R222W) (P31274 178-260 R222W): as the sequence (P31274 178-260) above, with R45W counted along it

Chain of HESX1 (Homo sapiens, UniProt Q9UBX0 95-180) (Q9UBX0 95-180): as the sequence (Q9UBX0 95-180 R109Q) above, with Q15R counted along it
Chain of HESX1 (Homo sapiens, UniProt Q9UBX0 95-180, R165K) (Q9UBX0 95-180 R165K): as the sequence (Q9UBX0 95-180 R109Q) above, with Q15R, R71K counted along it
Chain of CRX (Homo sapiens, UniProt O43186 26-111) (O43186 26-111): as the sequence (O43186 26-111 R41L) above, with L16R counted along it
Chain of CRX (Homo sapiens, UniProt O43186 26-111, E42D) (O43186 26-111 E42D): as the sequence (O43186 26-111 R41L) above, with L16R, E17D counted along it

GCCGGTCC
binding signal (HESX1 [1]): 6.49 upbm affinity estimate (log intensity, higher = more binding, comparable within an allelic series) | binding signal (CRX [2]): 8.03 upbm affinity estimate (log intensity, higher = more binding, comparable within an allelic series) | binding signal (HESX1 [3]): 6.35 upbm affinity estimate (log intensity, higher = more binding, comparable within an allelic series) | binding signal (CRX [4]): 8.04 upbm affinity estimate (log intensity, higher = more binding, comparable within an allelic series) | binding signal (HESX1 [5]): 6.44 upbm affinity estimate (log intensity, higher = more binding, comparable within an allelic series) | binding signal (HESX1 [6]): 6.43 upbm affinity estimate (log intensity, higher = more binding, comparable within an allelic series) | binding signal (HESX1 [7]): 6.58 upbm affinity estimate (log intensity, higher = more binding, comparable within an allelic series) | binding signal (CRX [8]): 8.24 upbm affinity estimate (log intensity, higher = more binding, comparable within an allelic series)

CAGGCGCC
binding signal (HESX1 [1]): 6.55 upbm affinity estimate (log intensity, higher = more binding, comparable within an allelic series) | binding signal (SIX6 [9]): 8.87 upbm affinity estimate (log intensity, higher = more binding, comparable within an allelic series) | binding signal (SIX6 [10]): 8.82 upbm affinity estimate (log intensity, higher = more binding, comparable within an allelic series) | binding signal (SIX6 [11]): 8.85 upbm affinity estimate (log intensity, higher = more binding, comparable within an allelic series) | binding signal (SIX6 [12]): 8.98 upbm affinity estimate (log intensity, higher = more binding, comparable within an allelic series) | binding signal (SIX6 [13]): 8.93 upbm affinity estimate (log intensity, higher = more binding, comparable within an allelic series) | binding signal (SIX6 [14]): 8.82 upbm affinity estimate (log intensity, higher = more binding, comparable within an allelic series) | binding signal (SIX6 [15]): 8.87 upbm affinity estimate (log intensity, higher = more binding, comparable within an allelic series) | binding signal (SIX6 [16]): 8.8 upbm affinity estimate (log intensity, higher = more binding, comparable within an allelic series) | binding signal (HESX1 [3]): 6.51 upbm affinity estimate (log intensity, higher = more binding, comparable within an allelic series) | binding signal (SIX6 [17]): 8.84 upbm affinity estimate (log intensity, higher = more binding, comparable within an allelic series) | binding signal (SIX6 [18]): 8.89 upbm affinity estimate (log intensity, higher = more binding, comparable within an allelic series) | binding signal (SIX6 [19]): 8.89 upbm affinity estimate (log intensity, higher = more binding, comparable within an allelic series) | binding signal (HESX1 [5]): 6.57 upbm affinity estimate (log intensity, higher = more binding, comparable within an allelic series) | binding signal (SIX6 [20]): 8.81 upbm affinity estimate (log intensity, higher = more binding, comparable within an allelic series) | binding signal (SIX6 [21]): 8.87 upbm affinity estimate (log intensity, higher = more binding, comparable within an allelic series) | binding signal (HESX1 [6]): 6.52 upbm affinity estimate (log intensity, higher = more binding, comparable within an allelic series) | binding signal (HESX1 [7]): 6.58 upbm affinity estimate (log intensity, higher = more binding, comparable within an allelic series)

CCTAGCTC
binding signal (HESX1 [1]): 6.41 upbm affinity estimate (log intensity, higher = more binding, comparable within an allelic series) | binding signal (VENTX [22]): 8.35 upbm affinity estimate (log intensity, higher = more binding, comparable within an allelic series) | binding signal (HOXA4 [23]): 9.86 upbm affinity estimate (log intensity, higher = more binding, comparable within an allelic series) | binding signal (VENTX [24]): 8.47 upbm affinity estimate (log intensity, higher = more binding, comparable within an allelic series) | binding signal (HOXA7 [25]): 8.59 upbm affinity estimate (log intensity, higher = more binding, comparable within an allelic series) | binding signal (VENTX [26]): 8.28 upbm affinity estimate (log intensity, higher = more binding, comparable within an allelic series) | binding signal (HESX1 [3]): 6.56 upbm affinity estimate (log intensity, higher = more binding, comparable within an allelic series) | binding signal (HOXA4 [27]): 9.83 upbm affinity estimate (log intensity, higher = more binding, comparable within an allelic series) | binding signal (HOXA4 [28]): 9.82 upbm affinity estimate (log intensity, higher = more binding, comparable within an allelic series) | binding signal (HESX1 [5]): 6.57 upbm affinity estimate (log intensity, higher = more binding, comparable within an allelic series) | binding signal (HESX1 [6]): 6.46 upbm affinity estimate (log intensity, higher = more binding, comparable within an allelic series) | binding signal (HESX1 [7]): 6.62 upbm affinity estimate (log intensity, higher = more binding, comparable within an allelic series) | binding signal (HOXA7 [29]): 8.42 upbm affinity estimate (log intensity, higher = more binding, comparable within an allelic series) | binding signal (HOXA4 [30]): 9.87 upbm affinity estimate (log intensity, higher = more binding, comparable within an allelic series)

CCCGGCTC
binding signal (HESX1 [1]): 6.39 upbm affinity estimate (log intensity, higher = more binding, comparable within an allelic series) | binding signal (HOXC9 [31]): 9.4 upbm affinity estimate (log intensity, higher = more binding, comparable within an allelic series) | binding signal (HESX1 [3]): 6.47 upbm affinity estimate (log intensity, higher = more binding, comparable within an allelic series) | binding signal (HOXC9 [32]): 9.46 upbm affinity estimate (log intensity, higher = more binding, comparable within an allelic series) | binding signal (HOXC9 [33]): 9.4 upbm affinity estimate (log intensity, higher = more binding, comparable within an allelic series) | binding signal (HESX1 [5]): 6.38 upbm affinity estimate (log intensity, higher = more binding, comparable within an allelic series) | binding signal (HESX1 [6]): 6.47 upbm affinity estimate (log intensity, higher = more binding, comparable within an allelic series) | binding signal (HOXC9 [34]): 9.63 upbm affinity estimate (log intensity, higher = more binding, comparable within an allelic series) | binding signal (HESX1 [7]): 6.5 upbm affinity estimate (log intensity, higher = more binding, comparable within an allelic series)

GCCAGCGA
binding signal (HESX1 [1]): 6.34 upbm affinity estimate (log intensity, higher = more binding, comparable within an allelic series) | binding signal (VENTX [22]): 8.16 upbm affinity estimate (log intensity, higher = more binding, comparable within an allelic series) | binding signal (VENTX [24]): 8.16 upbm affinity estimate (log intensity, higher = more binding, comparable within an allelic series) | binding signal (VENTX [26]): 8.18 upbm affinity estimate (log intensity, higher = more binding, comparable within an allelic series) | binding signal (HESX1 [3]): 6.55 upbm affinity estimate (log intensity, higher = more binding, comparable within an allelic series) | binding signal (HESX1 [5]): 6.49 upbm affinity estimate (log intensity, higher = more binding, comparable within an allelic series) | binding signal (HESX1 [6]): 6.48 upbm affinity estimate (log intensity, higher = more binding, comparable within an allelic series) | binding signal (HESX1 [7]): 6.56 upbm affinity estimate (log intensity, higher = more binding, comparable within an allelic series)

CAGCCAGG
binding signal (HESX1 [1]): 6.31 upbm affinity estimate (log intensity, higher = more binding, comparable within an allelic series) | binding signal (VENTX [22]): 8.2 upbm affinity estimate (log intensity, higher = more binding, comparable within an allelic series) | binding signal (SIX6 [9]): 9.07 upbm affinity estimate (log intensity, higher = more binding, comparable within an allelic series) | binding signal (HOXC9 [31]): 9.53 upbm affinity estimate (log intensity, higher = more binding, comparable within an allelic series) | binding signal (VENTX [24]): 8.23 upbm affinity estimate (log intensity, higher = more binding, comparable within an allelic series) | binding signal (SIX6 [10]): 8.86 upbm affinity estimate (log intensity, higher = more binding, comparable within an allelic series) | binding signal (SIX6 [11]): 9.06 upbm affinity estimate (log intensity, higher = more binding, comparable within an allelic series) | binding signal (SIX6 [12]): 8.91 upbm affinity estimate (log intensity, higher = more binding, comparable within an allelic series) | binding signal (VENTX [26]): 8.16 upbm affinity estimate (log intensity, higher = more binding, comparable within an allelic series) | binding signal (SIX6 [13]): 9.02 upbm affinity estimate (log intensity, higher = more binding, comparable within an allelic series) | binding signal (SIX6 [14]): 9.06 upbm affinity estimate (log intensity, higher = more binding, comparable within an allelic series) | binding signal (SIX6 [15]): 9.03 upbm affinity estimate (log intensity, higher = more binding, comparable within an allelic series) | binding signal (SIX6 [16]): 9.14 upbm affinity estimate (log intensity, higher = more binding, comparable within an allelic series) | binding signal (HESX1 [3]): 6.36 upbm affinity estimate (log intensity, higher = more binding, comparable within an allelic series) | binding signal (SIX6 [17]): 9.1 upbm affinity estimate (log intensity, higher = more binding, comparable within an allelic series) | binding signal (HOXC9 [32]): 9.58 upbm affinity estimate (log intensity, higher = more binding, comparable within an allelic series) | binding signal (SIX6 [18]): 9.02 upbm affinity estimate (log intensity, higher = more binding, comparable within an allelic series) | binding signal (HOXC9 [33]): 9.41 upbm affinity estimate (log intensity, higher = more binding, comparable within an allelic series) | binding signal (SIX6 [19]): 9.01 upbm affinity estimate (log intensity, higher = more binding, comparable within an allelic series) | binding signal (HESX1 [5]): 6.38 upbm affinity estimate (log intensity, higher = more binding, comparable within an allelic series) | binding signal (SIX6 [20]): 9.07 upbm affinity estimate (log intensity, higher = more binding, comparable within an allelic series) | binding signal (SIX6 [21]): 8.99 upbm affinity estimate (log intensity, higher = more binding, comparable within an allelic series) | binding signal (HESX1 [6]): 6.49 upbm affinity estimate (log intensity, higher = more binding, comparable within an allelic series) | binding signal (HOXC9 [34]): 9.62 upbm affinity estimate (log intensity, higher = more binding, comparable within an allelic series) | binding signal (HESX1 [7]): 6.49 upbm affinity estimate (log intensity, higher = more binding, comparable within an allelic series)
